Only a selection was taken, and the strongest signals are over-represented in it overall.

Assay in all cases: glycan array binding signal (z-score within array); higher = stronger binding
Common to all, as to conditions: glycan notation: IUPAC condensed, linker removed

In one assay the target is Fuc(a1-2)Gal(b1-3)GlcNAc. A digest of the protocol: (§1)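 Glycan array data were curated from 3228 arrays in the Consortium for Functional Glycomics database and kept only where the protein sequence was available. Glycan names were converted to IUPAC-condensed notation, and columns mapping to the same glycan were averaged. The binding signal is a within-array Z-score, averaged across arrays of the same protein sequence at different concentrations or buffers and across linkers. Negative Z-scores can be read as non-binding.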

For assay [1], the target named is Fuc(a1-2)Gal(b1-3)GlcNAc(b1-3)[Gal(b1-4)GlcNAc(b1-6)]Gal(b1-4)Glc. Summed up:
as §1

In assay [2] the target is Fuc(a1-2)Gal(b1-3)[Fuc(a1-4)]GlcNAc. A digest of the protocol: as §1
In assay [3] the target is Fuc(a1-2)Gal(b1-3)[Fuc(a1-4)]GlcNAc(b1-2)Man(a1-3)[Fuc(a1-2)Gal(b1-3)[Fuc(a1-4)]GlcNAc(b1-2)Man(a1-6)]Man(b1-4)GlcNAc(b1-4)[Fuc(a1-6)]GlcNAc(b1-4)[Fuc(a1-6)]GlcNAc. A digest of the protocol:
as §1

Assay [4] has as its target Fuc(a1-2)Gal(b1-3)[Fuc(a1-4)]GlcNAc(b1-3)[Fuc(a1-3)[Gal(b1-4)]GlcNAc(b1-6)]Gal(b1-4)Glc. Summed up:
as §1

In assay [5] the target is Fuc(a1-2)Gal(b1-4)GlcNAc(b1-2)Man. A digest of the protocol: as §1
Assay [6] deals with Fuc(a1-2)Gal(b1-4)GlcNAc(b1-3)Gal(b1-4)GlcNAc(b1-2)Man(a1-3)[Fuc(a1-2)Gal(b1-4)GlcNAc(b1-3)Gal(b1-4)GlcNAc(b1-2)Man(a1-6)]Man(b1-4)GlcNAc(b1-4)GlcNAc. A digest of the protocol:
as §1

Assay [7] has as its target Fuc(a1-2)[Gal(a1-3)]Gal(b1-4)GlcNAc(b1-3)GalNAc. Summed up:
as §1

Assay [8] addresses Fuc(a1-2)[GalNAc(a1-3)]Gal. Summed up: as §1
For assay [9], the target named is Fuc(a1-2)[GalNAc(a1-3)]Gal(b1-3)GalNAc(a1-3)[Fuc(a1-2)]Gal(b1-4)GlcNAc. A digest of the protocol: as §1
The target of assay [10] is Fuc(a1-2)[GalNAc(a1-3)]Gal(b1-3)GlcNAc. A digest of the protocol:
as §1

Assay [11] addresses Fuc(a1-2)[GalNAc(a1-3)]Gal(b1-3)GlcNAc(b1-3)GalNAc. Summed up:
as §1

The target in assay [12] is Fuc(a1-2)[GalNAc(a1-3)]Gal(b1-4)[Fuc(a1-3)]GlcNAc(b1-3)GalNAc. A digest of the protocol: as §1
In assay [13] the target is Fuc(a1-3)[Gal3S(b1-4)]GlcNAc. Summed up: as §1
Assay [14] deals with Gal(a1-4)Gal(b1-3)GlcNAc(b1-2)Man(a1-3)[Gal(a1-4)Gal(b1-3)GlcNAc(b1-2)Man(a1-6)]Man(b1-4)GlcNAc(b1-4)GlcNAc. A digest of the protocol:
as §1

For assay [15], the target named is Gal(b1-3)GlcNAc(b1-3)Gal(b1-4)GlcNAc(b1-2)Man(a1-3)[Gal(b1-3)GlcNAc(b1-3)Gal(b1-4)GlcNAc(b1-2)Man(a1-6)]Man(b1-4)GlcNAc(b1-4)GlcNAc. Summed up:
as §1

The target in assay [16] is Gal(b1-3)[Fuc(a1-4)]GlcNAc(b1-6)GalNAc. Summed up:
as §1

Assay [17] has as its target Gal(b1-4)GalNAc(a1-3)[Fuc(a1-2)]Gal(b1-4)GlcNAc. A digest of the protocol:
as §1

Assay [18] has as its target Gal(b1-4)GlcNAc(b1-2)[Gal(b1-4)GlcNAc(b1-6)]Man(a1-6)[Gal(b1-4)GlcNAc(b1-2)Man(a1-3)]Man(b1-4)GlcNAc(b1-4)[Fuc(a1-6)]GlcNAc. A digest of the protocol: as §1
Assay [19] addresses Gal(b1-4)GlcNAc(b1-3)Gal(b1-4)GlcNAc(b1-2)Man(a1-3)[Gal(b1-4)GlcNAc(b1-3)Gal(b1-4)GlcNAc(b1-2)Man(a1-6)]Man(b1-4)GlcNAc(b1-4)[Fuc(a1-6)]GlcNAc. Summed up:
as §1

Assay [20] deals with Gal(b1-4)GlcNAc(b1-3)Gal(b1-4)GlcNAc(b1-3)Gal(b1-4)GlcNAc(b1-2)Man(a1-3)[Gal(b1-4)GlcNAc(b1-3)Gal(b1-4)GlcNAc(b1-3)Gal(b1-4)GlcNAc(b1-2)Man(a1-6)]Man(b1-4)GlcNAc(b1-4)[Fuc(a1-6)]GlcNAc. Summed up: as §1
Assay [21] has as its target Gal(b1-4)GlcNAc(b1-3)Gal(b1-4)GlcNAc(b1-3)Gal(b1-4)GlcNAc(b1-3)Gal(b1-4)GlcNAc(b1-2)Man(a1-3)[Gal(b1-4)GlcNAc(b1-3)Gal(b1-4)GlcNAc(b1-3)Gal(b1-4)GlcNAc(b1-3)Gal(b1-4)GlcNAc(b1-2)Man(a1-6)]Man(b1-4)GlcNAc(b1-4)[Fuc(a1-6)]GlcNAc. A digest of the protocol:
as §1

Assay [22] deals with Gal(b1-4)GlcNAc(b1-3)Gal(b1-4)GlcNAc(b1-3)Gal(b1-4)GlcNAc(b1-3)Gal(b1-4)GlcNAc(b1-3)Gal(b1-4)GlcNAc(b1-2)Man(a1-3)[Gal(b1-4)GlcNAc(b1-3)Gal(b1-4)GlcNAc(b1-3)Gal(b1-4)GlcNAc(b1-3)Gal(b1-4)GlcNAc(b1-3)Gal(b1-4)GlcNAc(b1-2)Man(a1-6)]Man(b1-4)GlcNAc(b1-4)GlcNAc. Summed up:
as §1

B1: SJCP1084 (Schistosoma japonicum) (protein)
chain: MRIINLVIISTALLLINLLQTKSQANGEDTKNGTPDDPGLTKSTELKVEVQALLKDKKTNMRVKWNENLLDNTKPEYHNLRDEACELLLQIVRSVVPLSQDDGECKDVTFTKYVVGTKDGAVNVKLTITFKDSVAINQKPMDLKLKLENDFKNLQSESTLKATKPTFTVKVEKRLIPISKPQTTPPTTAKNDASKENVGDIGGEDSTVPTAAPATAASANEEKDEGDKDNKDSQHPNVLTSNVNDRNLIIALVALMILAIGVALTAAVKQR
Turning to B1, the “glycan array binding signal (z-score)” value is 0.181 with Fuc(a1-2)Gal(b1-3)GlcNAc; -0.827 in assay [1]; 0.425 in assay [2]; -0.159 in assay [3]; -0.831 in assay [4]; 1.24 in [5]. Further, the “glycan array binding signal (z-score)” value is 4.99 in [6]; -0.455 in assay [7]; 0.405 in [8]; -0.717 in assay [9]; 0.643 in assay [10]; 2.68 in assay [11]. The “glycan array binding signal (z-score)” value was -0.545 in [12]; -1.01 in assay [13]; 3.06 in assay [14]; 0.617 in assay [15]; -0.381 in assay [16]; -0.495 in [17]. The “glycan array binding signal (z-score)” value in assay [18] worked out at 2.77; in assay [19] it was 4.14; in assay [20] it was 3.35; in [21], 3.73; in assay [22], 4.37.

Source of the values: the supplement of paper PMC8728848.
